# PubChem BioAssay AID2234 (The Scripps Research Institute Molecular Screening Center, 2010)
# Where “and” joins values, the source holds several entries; their conditions need not be identical. Equal values may be shown once. Among all 320,000 compounds or so, about 480 (0.15%) were called active. The sample holds actives, similar compounds and a random draw of the others, so the mix is not that of the screen. Rule as the data show it: active = inhibition above about 33%; inactive = the rest. Where a structure was tested more than once in an assay, its records may differ in their call.
# Biological target: Lytic switch protein BZLF1 (Epstein-Barr virus (strain B95-8)) (UniProt P03206)
# Assay: Zta-DNA interaction blockers, Epstein-Barr virus – biochemical, fluorescence polarization, single concentration, counter-screen for EBNA-1 inhibitor project, primary screen (AID 2234)
# Conditions: ZTA-DNA binding, at 11 µM, stronger effect = higher value
# Chain of Lytic switch protein BZLF1 (Epstein-Barr virus (strain B95-8)) (P03206 whole entry, looked up): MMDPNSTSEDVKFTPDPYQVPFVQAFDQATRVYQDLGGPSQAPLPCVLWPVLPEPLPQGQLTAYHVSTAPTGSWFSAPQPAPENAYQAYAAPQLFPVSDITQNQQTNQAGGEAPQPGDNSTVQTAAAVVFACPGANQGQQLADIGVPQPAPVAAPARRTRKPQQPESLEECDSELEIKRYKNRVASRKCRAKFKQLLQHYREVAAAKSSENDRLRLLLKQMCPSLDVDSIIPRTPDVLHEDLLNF
row,SMILES,inhibition
1,O=C(O)C1CCCN1C1=NS(=O)(=O)c2ccccc21 (centres undefined),9.03% (inactive)
2,CC(=O)Nc1ccc(NC(=O)C2CCCN2S(=O)(=O)c2cccc(C(F)(F)F)c2)cc1 (centres undefined),17.1% (inactive)
3,NC(=O)C1CCN(C(=O)c2ccc3c(=O)n(Cc4cccc(Br)c4)c(=S)[nH]c3c2)CC1,-10.6% (inactive)
4,COc1cc(C(=O)NNC(=O)CN2C(=O)NC3(CCCC3)C2=O)cc(OC)c1OC,7.35% (inactive)
5,CC(NC(=S)NNS(=O)(=O)c1ccc(C(C)(C)C)cc1)c1ccccc1 (centres undefined),-5.57% (inactive)
6,COCCCNC(=S)N1CCN(c2nc(-c3cccc(OC)c3)cs2)CC1,0.15% (inactive)
7,COc1ccc2c(c1)cc1n2CCN=C1NN,8.48% (inactive)
8,CCOc1ccc(S(=O)(=O)Nc2ccncc2)c(C)c1C,-10.3% (inactive)
9,CCc1cccc(NC(=S)N(CCN(C)C)C2CCN(C(C)C)CC2)c1,-6.22% (inactive)
10,CCOC(=O)CN(C(=O)CN1CCOCC1)c1ccc(Br)cc1,13% (inactive)
11,COc1ccccc1P(=O)(c1ccccc1)c1ccccc1NC(C)=O (centres undefined),6.44% (inactive)
12,CCOc1ncccc1C(=O)OCC(=O)N1c2ccccc2CC1C (centres undefined),6.32% (inactive)
13,CCOC(=O)CNc1nc(Cl)nc(Nc2ccccc2)n1,3.82% (inactive)
14,CN(C(=O)CN1C(=O)CCSc2ccc(S(=O)(=O)N3CCCC3)cc21)c1ccccc1,4.65% (inactive)
15,FC(F)(F)c1ccc2c3n(nc2c1)CCN=C3c1ccc(Cl)cc1,0.92% (inactive)
16,COC(=O)c1ccc(NC(=O)CSc2nnc(Cc3cccn3C)n2-c2ccc(F)cc2)cc1,11.4% (inactive)
17,Cc1cc(OC(=O)c2ccccc2Cl)ccc1N1C(=O)CCC1=O,-5.62% (inactive)
18,Cc1ccc(OCC(=O)Nc2ccccc2C(=O)NC2CC2)cc1C,1.2% (inactive)
19,CC1CCCCC1NC(=O)c1cn(C)c2ccc(S(=O)(=O)N3CCOCC3)cc2c1=O (centres undefined),3.74% (inactive)
20,CCN(C(=O)COC(=O)c1cc(NS(=O)(=O)c2ccc(Cl)c([N+](=O)[O-])c2)ccc1O)C1CCCCC1,-8.06% (inactive)
21,Cc1cc(NC(=O)CS(=O)(=O)c2cn(C)c3ccccc23)no1,3.47% (inactive)
22,Cc1c(C(=O)c2cccc([N+](=O)[O-])c2)c2ccccn2c1CCC#N,-12.6% (inactive)
23,Cn1c(=O)c2c(ncn2CCc2ccccc2)n(C)c1=O,-0.22% (inactive)
24,COc1ccc(N2CC(NS(=O)(=O)c3ccc4ccccc4c3)CC2=O)cc1 (centres undefined),-13.8% (inactive)
25,COc1cc(C2/C(=C(\O)c3ccc4c(c3)CC(C)O4)C(=O)C(=O)N2c2nnc(C)s2)cc(OC)c1OC (centres undefined),-16.7% (inactive)

row,SMILES,inhibition
1,CCCCS(=O)c1snnc1C (centres undefined),-5.28% (inactive)
2,O=C(CCn1c(=S)[nH]c2cc3c(cc2c1=O)OCO3)NCc1ccc(Cl)cc1,2.43% (inactive)
3,O=C(Cc1ncc(C(F)(F)F)cc1Cl)Nc1cccc(Br)c1,-13.5% (inactive)
4,COc1ccc(-c2c(C)nn3c(N4CCC(C(=O)N5CCCCC5)CC4)cc(C)nc23)cc1OC,6.7% (inactive)
5,CC(=O)Nc1ccc(NC(=O)COC(=O)c2ccccc2C(=O)c2ccccc2)cc1,1.75% (inactive)
6,CCCCNC(=O)C1(O)c2ccccc2NC(=O)N1c1ccc(Cl)cc1 (centres undefined),2.71% (inactive)
7,CC(NC(=O)c1cccc2ccccc12)c1ccc2c(c1)CCCC2 (centres undefined),-9.25% (inactive)
8,CC(C)Oc1ccc(CN2CCC(n3nccc3NC(=O)c3cccnc3)CC2)cc1,6.96% (inactive)
9,CN(Cc1ccco1)S(=O)(=O)c1nnc(NC(=O)c2ccccc2)s1,13.9% (inactive)
10,O=C(COC(=O)c1ccc(S(=O)(=O)Nc2ccccc2)cc1)NCC1CCCO1 (centres undefined),1.03% (inactive)
11,COC(=O)C1CCN(C(=O)c2cc(=O)[nH]c3ccccc23)CC1,-3.43% (inactive)
12,COC(=O)[C@H]1[C@H]2C[C@H]3c4[nH]c5ccccc5c4CCN3C[C@@H]2CC[C@@H]1O,-2.53% (inactive) and 42.8% (active)
13,CCNc1nc(Oc2ccc(C(=O)OC)cc2)nc(N2CCOCC2)n1,26.6% (inactive)
14,O=C(OCC1O[C@@H](OC(=O)c2cc(O)c(O)c(O)c2)[C@@H](OC(=O)c2cc(O)c(O)c(O)c2)[C@@H](OC(=O)c2cc(O)c(O)c(O)c2)[C@@H]1OC(=O)c1cc(O)c(O)c(O)c1)c1cc(O)c(O)c(O)c1 (some centres undefined),56.7% (active)
15,Cc1oc(-c2ccccc2Cl)[n+]([O-])c1C,4.54% (inactive)
16,O=C(Cn1c(-c2ccc(Cl)cc2)noc1=O)N1CCN(c2ccccc2F)CC1,-6.32% (inactive)
17,COc1cc(C2C(C(=O)c3cccs3)=C(O)C(=O)N2CCN2CCOCC2)ccc1OCCC(C)C (centres undefined),-2.28% (inactive)
18,N#C/C=C1\Sc2ccccc2C(=O)N1CC(=O)N1CCN(S(=O)(=O)c2ccccc2)CC1,-8.28% (inactive)
19,CC(C)c1ccc(-c2nn[nH]n2)cc1,-11.4% (inactive)
20,CCn1c(C)nc2cc(C(=O)NNS(=O)(=O)c3ccc(C)cc3C)ccc21,-11% (inactive)
21,CCN1C(=O)C(=O)N(CC(=O)Nc2cc(C)ccc2C)C1=O,9.39% (inactive)
22,CN(C)Cc1ccccc1C1(O)c2ccccc2CSc2ccccc21 (centres undefined),-3.19% (inactive)
23,COc1ccc(C(=O)NC2CC2)cc1OC1CCN(C/C=C/c2ccccc2)CC1,-17.4% (inactive)
24,O=C(Nc1cccc(-c2nc3ccccc3[nH]2)c1)c1ccc(C(=O)Nc2cccc(-c3nc4ccccc4[nH]3)c2)cc1,84% (active)
25,CC1(c2nnc(-c3ccncc3)o2)CC(c2cccnc2)=NO1 (centres undefined),-4.98% (inactive)

row,SMILES,inhibition
1,COC(=O)C1CCCCN1C(=O)c1ccc(OC2CCN(C(C)=O)CC2)c(OC)c1 (centres undefined),5.86% (inactive)
2,CC(=O)N(C)c1ccc(NC(=O)C(F)(F)F)cc1,-2.47% (inactive)
3,Cc1ccccc1CSc1nnc(-c2ccccn2)n1N,-11.1% (inactive)
4,Cc1cc(C(=O)OCC(=O)Nc2ccccc2Cl)c(C)o1,-1% (inactive)
5,COc1ccc(C(=O)C2CCCN(C(=O)c3cnsn3)C2)c(C)c1 (centres undefined),-0.75% (inactive)
6,CC(=O)c1nc(N2C(=O)C3CC=C(C)CC3C2=O)sc1C (centres undefined),-6.68% (inactive)
7,O=S(=O)(Nc1ccc2nc(-c3ccco3)[nH]c2c1)c1ccccc1,-14.9% (inactive)
8,CCOc1cc(-c2noc(CCCC(=O)NC3CCCCC3)n2)ccc1OC,-2.96% (inactive)
9,CCOC(=O)CN(C(=O)COc1nc(C)cc(C)c1C#N)c1ccc(Cl)cc1,3.1% (inactive)
10,COc1ccc(/C=C/CN2CCCC(C(=O)c3cc(F)ccc3F)C2)cc1 (centres undefined),-3.1% (inactive)
11,Cc1ccc(C2NC(=S)NC3=C2N2CCC3CC2)cc1 (centres undefined),-11.6% (inactive)
12,Cc1ccc(Cc2cncc(O)c2)cc1S(=O)(=O)O,-9.54% (inactive)
13,Clc1ccc(-n2nnnc2CN2CCCCC2)cc1Cl,7.74% (inactive)
14,O=C(O)c1cc(S(=O)(=O)N(Cc2ccccc2)c2ccccc2)ccc1Cl,-1.08% (inactive)
15,Cc1ccc(N2CCN(S(=O)(=O)N(C)C)CC2)cc1Cl,10.4% (inactive)
16,CC(=O)Nc1c2c(nn1-c1ccc(C)cc1C)CS(=O)C2 (centres undefined),-22.1% (inactive)
17,CCOc1cc(C)c(S(=O)(=O)NCc2ccccn2)cc1C,12.5% (inactive)
18,COc1ccccc1CNC(=O)C1Cc2ccccc2C(=O)O1 (centres undefined),-9.61% (inactive)
19,CN1CCN(CCCNC(=O)c2ccc(/C=C3\Oc4ccccc4N(Cc4ccc(Cl)cc4)C3=O)cc2)CC1,45.5% (active)
20,O=C(CC(NCCN1CCOCC1)C(=O)O)Nc1cccc(Cl)c1 (centres undefined),5.11% (inactive)
21,Cc1ccc(S(=O)(=O)NCc2ccc(C(=O)NC3CCC(C)CC3)cc2)cc1 (centres undefined),0.09% (inactive)
22,CCN(CC)S(=O)(=O)c1ccc(C(=O)N2CCN(C3=NS(=O)(=O)c4ccccc43)CC2)cc1,-8.64% (inactive)
23,COc1ccccc1-n1ccnc(SCC(=O)NC2CCCCC2)c1=O,-6.9% (inactive)
24,COc1ccc(N2CCN(CCNC(=O)CCN3C(=O)COc4ccccc43)CC2)cc1,3.46% (inactive)
